# Test results: the supplement of paper PMC8728848
# Many of the other results were omitted from the sample, so the strongest signals are more common in it than they were.
# B1: Gal 4 (Canis lupus) (protein)
# chain: MAYVPAPGYQPTYNPTLPYNKPIPGGLSVGMSVYIQGITSEHMRRFCVNFVAGAHPGSDIAFHFNPRFDGWDKVVFNSHLGGKWGSEEKKRSMPFRKGTHFELVFMVLAEHYKVVVNGNPFYEFGHRLPLQLVTHLQVEGDVELQSINFIGGTQPLGQGPGHTQQQPSSLPTMEGPPVFNPPVPFRKRLQGGLTVRRTVIIKGFVPFTSKSFVINFMVESSGDLALHINPRLTEGLVVRNSCLNGSWGSEDRKLSYNPFIPGQFFDLSIRCGMDRFKVYANGQHLFDFSHRLLALQNVDMLEINGDVTLSYIQV
# Experiments:
# Assay in all cases: glycan array binding signal (z-score within array); higher = stronger binding
# Settings in all cases: glycan notation: IUPAC condensed, linker removed
# Fuc(a1-2)Gal(b1-4)Glc6S = biological target: Fuc(a1-2)Gal(b1-4)Glc6S
# In short: (§1)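 Glycan array data came from 3228 arrays in the Consortium for Functional Glycomics database, and only arrays with an available protein sequence were kept. Glycan names were put into IUPAC-condensed notation, and columns mapping to the same glycan were averaged. The binding signal is a within-array Z-score, averaged across arrays of one protein sequence run at different concentrations or buffers and across linkers. A negative Z-score can be read as non-binding.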
# [1] = biological target: Fuc(a1-2)[Gal(a1-3)]Gal(b1-4)Glc
# In short: as §1
# [2] = biological target: Fuc(a1-2)[Gal(a1-3)]Gal(b1-4)GlcNAc(b1-2)Man(a1-3)[Fuc(a1-2)[Gal(a1-3)]Gal(b1-4)GlcNAc(b1-2)Man(a1-6)]Man(b1-4)GlcNAc(b1-4)GlcNAc
# In short: as §1
# [3] = biological target: Fuc(a1-2)[GalNAc(a1-3)]Gal
# In short: as §1
# [4] = biological target: Fuc(a1-2)[GalNAc(a1-3)]Gal(b1-4)Glc
# In short: as §1
# [5] = biological target: Fuc(a1-2)[GalNAc(a1-3)]Gal(b1-4)GlcNAc(b1-2)Man(a1-3)[Fuc(a1-2)[GalNAc(a1-3)]Gal(b1-4)GlcNAc(b1-2)Man(a1-6)]Man(b1-4)GlcNAc(b1-4)GlcNAc
# In short: as §1
# [6] = biological target: Fuc(a1-2)[GalNAc(a1-3)]Gal(b1-4)GlcNAc(b1-3)Gal(b1-4)GlcNAc
# In short: as §1
# [7] = biological target: Fuc(a1-2)[GalNAc(a1-3)]Gal(b1-4)GlcNAc(b1-3)Gal(b1-4)GlcNAc(b1-3)Gal(b1-4)GlcNAc
# In short: as §1
# [8] = biological target: Fuc(a1-3)[Gal(b1-4)]GlcNAc
# In short: as §1
# [9] = biological target: Fuc(a1-3)[GalNAc(b1-4)]GlcNAc
# In short: as §1
# [10] = biological target: Gal(b1-3)GalNAc(a1-3)[Fuc(a1-2)]Gal(b1-4)Glc
# In short: as §1
# [11] = biological target: Gal(b1-3)GalNAc(a1-3)[Fuc(a1-2)]Gal(b1-4)GlcNAc
# In short: as §1
# [12] = biological target: Gal(b1-3)GlcNAc(a1-6)Gal(b1-4)GlcNAc
# In short: as §1
# [13] = biological target: Gal(b1-3)GlcNAc(b1-3)Gal(b1-4)GlcNAc(b1-6)[Gal(b1-3)GlcNAc(b1-3)]Gal(b1-4)Glc
# In short: as §1
# [14] = biological target: Gal(b1-4)GalNAc(a1-3)[Fuc(a1-2)]Gal(b1-4)GlcNAc
# In short: as §1
# [15] = biological target: Gal(b1-4)GlcNAc(b1-2)Man(a1-3)[GlcNAc(b1-2)Man(a1-6)]Man(b1-4)GlcNAc(b1-4)GlcNAc
# In short: as §1
# [16] = biological target: Gal(b1-4)GlcNAc(b1-2)Man(a1-6)Man(b1-4)GlcNAc(b1-4)GlcNAc
# In short: as §1
# Gal4S(b1-4)GlcNAc = biological target: Gal4S(b1-4)GlcNAc
# In short: as §1
# Gal6S(b1-3)GlcNAc = biological target: Gal6S(b1-3)GlcNAc
# In short: as §1
# GlcA(b1-3)GlcNAc = biological target: GlcA(b1-3)GlcNAc
# In short: as §1
# [17] = biological target: GlcNAc(a1-4)Gal(b1-4)GlcNAc(b1-3)Gal(b1-4)Glc
# In short: as §1
# [18] = biological target: GlcNAc(b1-2)Man(a1-3)[GlcNAc(b1-4)][GlcNAc(b1-2)Man(a1-6)]Man(b1-4)GlcNAc(b1-4)GlcNAc
# In short: as §1
# [19] = biological target: GlcNAc(b1-2)[GlcNAc(b1-6)]Man(a1-6)[GlcNAc(b1-2)Man(a1-3)]Man(b1-4)GlcNAc(b1-4)GlcNAc
# In short: as §1
# [20] = biological target: GlcNAc(b1-2)[GlcNAc(b1-6)]Man(a1-6)[GlcNAc(b1-2)Man(a1-3)][GlcNAc(b1-4)]Man(b1-4)GlcNAc(b1-4)GlcNAc
# In short: as §1
# [21] = biological target: GlcNAc(b1-4)[GlcNAc(b1-6)]GalNAc
# In short: as §1
# Man(a1-2)Man(a1-3)Man = biological target: Man(a1-2)Man(a1-3)Man
# In short: as §1
# Man(a1-6)Man = biological target: Man(a1-6)Man
# In short: as §1
# Neu5Ac(a2-3)Gal = biological target: Neu5Ac(a2-3)Gal
# In short: as §1
# [22] = biological target: Neu5Ac(a2-3)Gal(b1-3)GalNAc
# In short: as §1
# [23] = biological target: Neu5Ac(a2-3)Gal(b1-3)[Neu5Ac(a2-3)Gal(b1-4)]GlcNAc
# In short: as §1
# [24] = biological target: Neu5Ac(a2-3)Gal(b1-4)GlcNAc(b1-3)Gal(b1-4)GlcNAc(b1-3)Gal(b1-4)GlcNAc
# In short: as §1
# [25] = biological target: Neu5Ac(a2-3)Gal6S(b1-4)GlcNAc
# In short: as §1
# [26] = biological target: Neu5Ac(a2-6)Gal(b1-3)GlcNAc(b1-3)[Gal(b1-4)GlcNAc(b1-6)]Gal(b1-4)Glc
# In short: as §1
# [27] = biological target: Neu5Ac(a2-6)Gal(b1-4)GlcNAc(b1-2)Man(a1-3)Man(b1-4)GlcNAc(b1-4)GlcNAc
# In short: as §1
# [28] = biological target: Neu5Ac(a2-6)Gal(b1-4)GlcNAc(b1-3)Gal(b1-4)GlcNAc
# In short: as §1
binder,measurement,setting,value
B1,glycan array binding signal (z-score),Fuc(a1-2)Gal(b1-4)Glc6S,0.071
same,glycan array binding signal (z-score),[1],8.77
same,glycan array binding signal (z-score),[2],2.77
same,glycan array binding signal (z-score),[3],-0.155
same,glycan array binding signal (z-score),[4],5.95
same,glycan array binding signal (z-score),[5],3.76
same,glycan array binding signal (z-score),[6],7.32
same,glycan array binding signal (z-score),[7],0.359
same,glycan array binding signal (z-score),[8],-0.151
same,glycan array binding signal (z-score),[9],-0.147
same,glycan array binding signal (z-score),[10],11.1
same,glycan array binding signal (z-score),[11],2.63
same,glycan array binding signal (z-score),[12],-0.137
same,glycan array binding signal (z-score),[13],-0.146
same,glycan array binding signal (z-score),[14],3.3
same,glycan array binding signal (z-score),[15],-0.154
same,glycan array binding signal (z-score),[16],-0.156
same,glycan array binding signal (z-score),Gal4S(b1-4)GlcNAc,-0.144
same,glycan array binding signal (z-score),Gal6S(b1-3)GlcNAc,-0.135
same,glycan array binding signal (z-score),GlcA(b1-3)GlcNAc,0.144
same,glycan array binding signal (z-score),[17],-0.147
same,glycan array binding signal (z-score),[18],-0.148
same,glycan array binding signal (z-score),[19],-0.148
same,glycan array binding signal (z-score),[20],-0.148
same,glycan array binding signal (z-score),[21],-0.147
same,glycan array binding signal (z-score),Man(a1-2)Man(a1-3)Man,-0.142
same,glycan array binding signal (z-score),Man(a1-6)Man,-0.148
same,glycan array binding signal (z-score),Neu5Ac(a2-3)Gal,-0.152
same,glycan array binding signal (z-score),[22],-0.145
same,glycan array binding signal (z-score),[23],-0.156
same,glycan array binding signal (z-score),[24],-0.153
same,glycan array binding signal (z-score),[25],-0.16
same,glycan array binding signal (z-score),[26],-0.151
same,glycan array binding signal (z-score),[27],-0.151
same,glycan array binding signal (z-score),[28],-0.151
